# Source: PubChem BioAssay (NCATS)
# Results filed as inconclusive are left out. Activity calls are given as the source filed them.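 Rule for the calls, unless noted: active = compounds whose dose series gives a full or clear partial fitted curve of increased nuclear translocation; inconclusive = weak partial curve or effect only at the top dose; inactive = no dose-dependent translocation response.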
# System: not listed separately
# Experiment: Stat Signaling Pathway (AID 446; active = well fitted curve in either direction with a large enough effect, not every such curve was filed as active;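 note: ME-180 cervical cancer cells given 40 pM IL-6 alongside compound; SIE-controlled beta-lactamase reporter measured as 460/530 nm FRET emission ratio; % is set by controls: 0 for no effect and ±100 for the full control effect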)
# Details: ME-180 SIE beta-lactamase reporter, IL-6 stimulated, 5 h; at 17.2 µM (top of the series) unless noted
# Summary of the method: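 ME-180 cells carrying a SIE-driven beta-lactamase reporter are stimulated with 40 pM IL-6 for 5 h at 37C in the presence of compound. The 460/530 nm FRET substrate ratio is read after 2.5 h at RT. Data are normalised to 300 pM IL-6 and to 125 nM JAK inhibitor controls.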
row,Compound,"activity, negative = inhibition"
1,CN(C)c1oc(-c2cccs2)nc1C#N,10.4% (inactive)
2,O=C(NCCCN1CCOCC1)C1(c2ccccc2)CCOCC1,5.62% (inactive)
3,CN(C)CC(O)COc1ccc(C(C)(C)c2ccc(OCC(O)CN(C)C)cc2)cc1 (stereo not drawn),-4.4% (inactive)
4,O=C(Nn1cnnc1)C(c1ccccc1)c1ccccc1,3.83% (inactive)
5,CN(C)CCNC(=O)C12CC3(C)CC(C)(CC(C)(C3)C1)C2,8.6% (inactive)
6,CC(=O)[C@H]1[C@@H]2C(=O)N(c3cccc(Cl)c3)C(=O)[C@@H]2[C@H]2c3ccccc3C=CN21,-13.6% (inactive)
7,CCNc1sc(C(=O)c2cccs2)c(N)c1C#N,-7.29% (inactive)
8,Cc1cc(C)n(Cc2ccc(C(=O)NCCC3=CCCCC3)o2)n1,1.51% (inactive)
9,Cc1c(C2CC(=O)N(c3ccccc3)C2=O)[nH]n(-c2ccccc2)c1=O (stereo not drawn),1.65% (inactive)
10,ONC(=Nc1ccccc1)C(=Nc1ccccc1)NO,-0.28% (inactive)
11,CCCC1C2C(=O)N(c3ccccc3OC)C(=O)C2ON1c1ccccc1 (stereo not drawn),0.927% (inactive)
12,N#CC1(c2ccccc2)CCC(=NO)CC1 (stereo not drawn),11.5% (inactive)
13,c1ccc(SCc2nc3ccccc3[nH]2)nc1,8.86% (inactive)
14,CC(C)Cc1[nH]c(=O)c(C#N)c2c1COC(C)(C)C2,2.18% (inactive)
15,Nc1nc(NC(=O)Cc2ccccc2)nn1-c1ccccc1,4.24% (inactive)
16,C=CCOc1nc2c(c(=O)n(Cc3ccc(Cl)cc3)c(=O)n2C)n1C,9.68% (inactive)
17,N#Cc1nc(COc2ccc(Br)cc2)oc1NCCN1CCOCC1,1.36% (inactive)
18,C=C1[C@@H](C)C2[C@H](Cc3ccccc3)NC(=O)[C@]23OC(=O)CC[C@H](O)CCC[C@H](C)C/C=C/[C@H]3[C@@H]1O (stereo partly drawn),-14.9% (inactive)
19,Cc1nc(NCCCO)c(C#N)c2c1COC(C)(C)C2,1.39% (inactive)
20,CC(=O)N1CCN(C2c3cccc4cccc(c34)C2NS(=O)(=O)c2ccccc2)CC1 (stereo not drawn),2.23% (inactive)

row,Compound,"activity, negative = inhibition"
1,COc1ccc2c(=O)c(-c3nc(C)cs3)coc2c1,12.4% (inactive)
2,O=C(CSc1nnc(-c2ccccc2)c(-c2ccccc2)n1)N1CCOCC1,8.97% (inactive)
3,Cc1cc(C)n(CC2CC(=O)N(c3ccc(Cl)c(Cl)c3)C2=O)n1 (stereo not drawn),0.577% (inactive)
4,C=CCSc1nc(C)c(CC=C)c(=O)[nH]1,0.0275% (inactive)
5,Cc1c(NC(=O)C(CC(=O)O)NCc2ccco2)c(=O)n(-c2ccccc2)n1C (stereo not drawn),1.34% (inactive)
6,CC(=O)NC1(C(F)(F)F)C(=O)Nc2c1c(=O)n(C)c(=O)n2C (stereo not drawn),0.854% (inactive)
7,O=C(NCc1ccccc1)/C(=N\O)c1ccccc1,3.38% (inactive)
8,CC1(C)CC(=O)C=C(N=CC2=C(O)CC(C)(C)CC2=O)C1,12.2% (inactive)
9,CCCOc1cccc(C2/C(=C(/O)c3ccc(F)cc3)C(=O)C(=O)N2CCN(C)C)c1 (stereo not drawn),-0.187% (inactive)
10,Nc1ccc2[nH]ncc2c1,-0.564% (inactive)
11,CCOC(=O)COc1nc(N(C)C)nc(N(C)C)n1,8.42% (inactive)
12,COc1ccc(Cn2c(O)cc(=O)[nH]c2=O)cc1,-3.75% (inactive)
13,C=CCn1cnc2c(c1=O)c1nc3ccccc3nc1n2-c1ccc(C)cc1,-8.6% (inactive)
14,COC(=O)C1C(=O)NCC1c1ccccc1 (stereo not drawn),7.06% (inactive)
15,N#Cc1nc(-c2cccs2)oc1NCCN1CCOCC1,5.17% (inactive)
16,Fc1cnc(N2CCOCC2)nc1NCc1ccccc1,-8.43% (inactive)
17,COc1ccc(C2NC3=C(CCC3)C3(C#N)C(OC)(OC)N=C(N)C23C#N)cc1 (stereo not drawn),-5.86% (inactive)
18,Cn1nccc1C(=O)Nc1ccccc1C(=O)O,4.71% (inactive)
19,CN=C1c2cc3c(Br)c(OC)ccc3n2CCN1C,6.11% (inactive)

# Molecular target: Glucocorticoid receptor (Homo sapiens) (UniProt P04150)
# Experiment: GR-GFP Redistribution (AID 450); note: potency is the fitted concentration of half-maximal effect
# Details: U2OS GR-GFP nuclear translocation, laser cytometry, 2 h; series mostly up to 20.6 µM
# Chain of Glucocorticoid receptor (Homo sapiens) (P04150 whole entry, looked up): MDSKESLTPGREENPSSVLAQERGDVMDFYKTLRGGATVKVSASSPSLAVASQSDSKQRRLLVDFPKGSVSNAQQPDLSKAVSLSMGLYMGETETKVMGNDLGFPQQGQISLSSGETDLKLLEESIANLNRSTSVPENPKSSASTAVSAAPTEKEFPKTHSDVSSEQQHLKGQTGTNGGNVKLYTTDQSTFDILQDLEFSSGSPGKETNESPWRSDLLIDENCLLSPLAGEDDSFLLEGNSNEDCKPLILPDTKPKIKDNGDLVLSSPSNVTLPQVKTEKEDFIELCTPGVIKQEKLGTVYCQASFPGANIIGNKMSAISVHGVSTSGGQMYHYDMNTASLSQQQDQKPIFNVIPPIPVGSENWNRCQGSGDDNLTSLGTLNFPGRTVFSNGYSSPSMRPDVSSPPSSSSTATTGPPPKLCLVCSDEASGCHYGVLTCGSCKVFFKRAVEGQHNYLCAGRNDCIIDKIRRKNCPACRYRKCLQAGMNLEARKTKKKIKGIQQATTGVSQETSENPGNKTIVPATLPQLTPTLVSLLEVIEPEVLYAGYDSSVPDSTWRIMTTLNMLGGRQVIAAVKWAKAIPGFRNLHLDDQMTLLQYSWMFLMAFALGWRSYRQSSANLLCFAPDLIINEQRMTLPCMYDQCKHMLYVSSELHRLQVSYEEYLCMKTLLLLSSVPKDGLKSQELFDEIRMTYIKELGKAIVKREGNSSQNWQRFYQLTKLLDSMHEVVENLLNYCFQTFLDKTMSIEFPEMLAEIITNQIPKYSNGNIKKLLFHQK
row,Compound,Potency
1,CN(C)c1oc(-c2cccs2)nc1C#N,> 20.6 µM (inactive)
2,O=C(NCCCN1CCOCC1)C1(c2ccccc2)CCOCC1,> 20.6 µM (inactive)
3,CN(C)CC(O)COc1ccc(C(C)(C)c2ccc(OCC(O)CN(C)C)cc2)cc1 (stereo not drawn),> 20.6 µM (inactive)
4,O=C(Nn1cnnc1)C(c1ccccc1)c1ccccc1,> 20.6 µM (inactive)
5,CN(C)CCNC(=O)C12CC3(C)CC(C)(CC(C)(C3)C1)C2,> 20.6 µM (inactive)
6,CC(=O)[C@H]1[C@@H]2C(=O)N(c3cccc(Cl)c3)C(=O)[C@@H]2[C@H]2c3ccccc3C=CN21,> 20.6 µM (inactive)
7,CCNc1sc(C(=O)c2cccs2)c(N)c1C#N,> 20.6 µM (inactive)
8,Cc1cc(C)n(Cc2ccc(C(=O)NCCC3=CCCCC3)o2)n1,> 20.6 µM (inactive)
9,Cc1c(C2CC(=O)N(c3ccccc3)C2=O)[nH]n(-c2ccccc2)c1=O (stereo not drawn),> 20.6 µM (inactive)
10,ONC(=Nc1ccccc1)C(=Nc1ccccc1)NO,> 20.6 µM (inactive)
11,CCCC1C2C(=O)N(c3ccccc3OC)C(=O)C2ON1c1ccccc1 (stereo not drawn),> 20.6 µM (inactive)
12,N#CC1(c2ccccc2)CCC(=NO)CC1 (stereo not drawn),> 20.6 µM (inactive)
13,c1ccc(SCc2nc3ccccc3[nH]2)nc1,> 20.6 µM (inactive)
14,CC(C)Cc1[nH]c(=O)c(C#N)c2c1COC(C)(C)C2,> 20.6 µM (inactive)
15,Nc1nc(NC(=O)Cc2ccccc2)nn1-c1ccccc1,> 20.6 µM (inactive)
16,C=CCOc1nc2c(c(=O)n(Cc3ccc(Cl)cc3)c(=O)n2C)n1C,> 20.6 µM (inactive)
17,N#Cc1nc(COc2ccc(Br)cc2)oc1NCCN1CCOCC1,> 20.6 µM (inactive)
18,C=C1[C@@H](C)C2[C@H](Cc3ccccc3)NC(=O)[C@]23OC(=O)CC[C@H](O)CCC[C@H](C)C/C=C/[C@H]3[C@@H]1O (stereo partly drawn),> 20.6 µM (inactive)
19,Cc1nc(NCCCO)c(C#N)c2c1COC(C)(C)C2,> 20.6 µM (inactive)
20,CC(=O)N1CCN(C2c3cccc4cccc(c34)C2NS(=O)(=O)c2ccccc2)CC1 (stereo not drawn),> 20.6 µM (inactive)

row,Compound,Potency
1,COc1ccc2c(=O)c(-c3nc(C)cs3)coc2c1,> 20.6 µM (inactive)
2,O=C(CSc1nnc(-c2ccccc2)c(-c2ccccc2)n1)N1CCOCC1,> 20.6 µM (inactive)
3,Cc1cc(C)n(CC2CC(=O)N(c3ccc(Cl)c(Cl)c3)C2=O)n1 (stereo not drawn),> 20.6 µM (inactive)
4,C=CCSc1nc(C)c(CC=C)c(=O)[nH]1,> 20.6 µM (inactive)
5,Cc1c(NC(=O)C(CC(=O)O)NCc2ccco2)c(=O)n(-c2ccccc2)n1C (stereo not drawn),> 20.6 µM (inactive)
6,CC(=O)NC1(C(F)(F)F)C(=O)Nc2c1c(=O)n(C)c(=O)n2C (stereo not drawn),> 20.6 µM (inactive)
7,O=C(NCc1ccccc1)/C(=N\O)c1ccccc1,> 20.6 µM (inactive)
8,CC1(C)CC(=O)C=C(N=CC2=C(O)CC(C)(C)CC2=O)C1,> 20.6 µM (inactive)
9,CCCOc1cccc(C2/C(=C(/O)c3ccc(F)cc3)C(=O)C(=O)N2CCN(C)C)c1 (stereo not drawn),> 20.6 µM (inactive)
10,Nc1ccc2[nH]ncc2c1,> 20.6 µM (inactive)
11,CCOC(=O)COc1nc(N(C)C)nc(N(C)C)n1,> 20.6 µM (inactive)
12,COc1ccc(Cn2c(O)cc(=O)[nH]c2=O)cc1,> 20.6 µM (inactive)
13,C=CCn1cnc2c(c1=O)c1nc3ccccc3nc1n2-c1ccc(C)cc1,> 20.6 µM (inactive)
14,COC(=O)C1C(=O)NCC1c1ccccc1 (stereo not drawn),> 20.6 µM (inactive)
15,N#Cc1nc(-c2cccs2)oc1NCCN1CCOCC1,> 20.6 µM (inactive)
16,Fc1cnc(N2CCOCC2)nc1NCc1ccccc1,> 20.6 µM (inactive)
17,COc1ccc(C2NC3=C(CCC3)C3(C#N)C(OC)(OC)N=C(N)C23C#N)cc1 (stereo not drawn),> 20.6 µM (inactive)
18,Cn1nccc1C(=O)Nc1ccccc1C(=O)O,> 20.6 µM (inactive)
19,CN=C1c2cc3c(Br)c(OC)ccc3n2CCN1C,> 20.6 µM (inactive)
